From PubChem BioAssay AID2716 (Broad Institute, 2010)
The whole screen tested about 320,000 compounds, of which about 3,300 (1%) were called active. The full list was thinned out, with actives kept by preference. Unmarked numbers belong to inactive results.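 How the source made its calls: active means every valid replicate shows activation above 250% relative to neutral control wells; inactive means the rest, any valid replicate at or below 250%.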

Assay: yeast Mot1-301 growth rescue at high temperature, primary screen, SUMOylation pathway inhibitor project, S. cerevisiae, ATP luminescence, 38.5C (AID 2716);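 further: OY570 slx delta 5 strain wells were the positive control but not used for scaling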
Conditions: S. cerevisiae Mot1-301 growth rescue, at 18.8 µM, stronger effect = higher value, percent above DMSO median, 100 means doubled

| Compound | growth rescue |
| --- | --- |
| CC(C)CCNC(=O)Cn1c(=O)oc2cc(S(=O)(=O)N3CC(C)CC(C)C3)ccc21 (stereo not given) | 608% (active) |
| CCOC(=O)C1CCN(C(=O)Cn2nc(C)c3c(C)n(-c4ccccc4)nc3c2=O)CC1 | 34.9% |
| Cc1ccc(C(c2sc3nc(C)nn3c2O)N2CCN(c3ccccc3)CC2)cc1 (stereo not given) | 6.75% |
| COc1ccccc1CC(=O)Nc1ccc([N+](=O)[O-])cc1OC | -7.23% |
| CC(C)CCNc1nc(N2CCCC2)c2c(c1C#N)CCN(C)C2 | -30.6% |
| CNC(=O)c1cccc2nc3ccccc3nc12 | 16% |
| CCOC(=O)c1cc(C(=O)Nc2ccc(S(=O)(=O)Nc3ccc(OC)cc3)cc2)nn1C | 1.95% |
| COc1cccc2cc(C(=O)NCc3ccc(C)cc3)c(=N)oc12 | -7.41% |
| O=Cc1ccc(Oc2cccc(C(F)(F)F)c2)nc1 | 554% (active) |
| COc1cccc(/C=C(/CC(=O)Nc2ccc(N3CCOCC3)cc2)c2nc3ccccc3s2)c1 | 766% (active) |
| Cc1cc(S(=O)(=O)c2cc3ccc(O)c(C)c3oc2=O)ccc1F | 2.17% |
| CCCNC(=O)CCn1cc(-c2ccc(OC)cc2)nc1CCN | -5.76% |
| CCCC[C@H]1COCCS(=O)(=O)N1Cc1cccc(Cl)c1 | -7.4% |
| O=C(COC(=O)c1ccc(N2CCCC2=O)cc1)c1ccc(OC(F)F)cc1 | -26.3% |
| CN(NC(=O)c1ccccc1)c1nc2ccccc2nc1C(F)(F)F | 29.8% |
| C#CCOCCOCCOCCNc1nc(N2CCN(C(=O)[C@H](CCC(=O)O)n3cc(CN)nn3)CC2)nc(N2CCN(C(=O)[C@H](CCC(=O)O)n3cc(CN)nn3)CC2)n1 | -22.6% |
| Cc1ccc(C(=O)OCC(=O)N2CCCCCC2)cc1S(=O)(=O)N1CCOCC1 | 6.73% |
| Cc1ccccc1N1CCN(CC(=O)NCc2ccc(Cl)cc2)CC1 | 22% |
| O=C(c1cc(Cl)cc(Cl)c1)N1CCC(=O)N(C(COCc2ccccc2)Cc2ccccc2)CC1 (stereo not given) | -7.87% |
| COc1ccc(NC(=O)C2=CC(c3ccc(OC)c(OC)c3)=NS(=O)(=O)N2C)cc1 | 12.2% |
| C=CC1=C(C(=O)O)N2C(=O)[C@@H](NC(=O)/C(=N/OCC(=O)O)c3csc(N)n3)[C@H]2SC1 | 328% (active) |
| CC(C)n1c(O)c(N=Nc2ccccn2)c2ccccc21 | 421% (active) |
| Cc1cccc(C(=O)N[C@H](C(=O)NCc2cccs2)C(C)C)c1 | 14.3% |
| CCC1(CC)NC(=O)N(CC(=O)OCC(=O)NC(=O)c2ccccc2)C1=O | 663% (active) |
| O=C(NC1CCN(C(=S)NCc2ccco2)CC1)c1ccc(F)cc1 | -3% |
